Shown are actives, neighbours in structure and some others; about 18% of the full set was active somewhere.
TDP1 cell CPT: qHTS for Inhibitors of human tyrosyl-DNA phosphodiesterase 1 (TDP1): qHTS in cells in presence of CPT; Potency, µM (top dose mostly 46.2 µM), hits mostly inhibitors; 420,000 tested, 12% active; chicken DT40 Tdp1-/-;hTDP1 cells + 20 nM CPT, ATP luminescence, 48 h; further: nearly all actives have a fitted effect of over 55% in size
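Chicken DT40 Tdp1-/- cells complemented with human TDP1, 400 cells/well, exposed to compounds plus 20 nM camptothecin for at least 48 h at 37 C; viability read as ATP content by CellTiter-Glo luminescence.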
KAT2A inh: qHTS Assay for Inhibitors of GCN5L2; Potency, µM (top dose mostly 58.9 µM), most hits filed as inhibitors; 390,000 tested, 0.21% active; Histone acetyltransferase KAT2A (Homo sapiens), Q92830; GCN5L2 HAT assay, ThioGlo1 CoA-SH fluorescence; AID 504327, 2011
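Compounds, pin-transferred from DMSO stocks, meet 20nM GCN5L2 for 15 min before the reaction begins with H3(1-25) peptide (75uM) and acetyl-CoA (70uM). Thiol-reactive ThioGlo1 reports CoA release over 20 min at room temperature.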
PLK1 PBD inh: qHTS for Inhibitors of PLK1-PDB (polo-like kinase 1 - polo-box domain): Primary Screen; Plk1 PBD binding of FITC phosphopeptide, fluorescence polarization; Potency, µM, most hits filed as inhibitors; 360,000 tested, 2.8% active; AID 720504, 2013; further: series mostly up to about 57 µM; nearly all actives have a fitted effect of over 65% in size
TDP1 block: qHTS Assay for Inhibitors of Tyrosyl-DNA Phosphodiesterase (TDP1) | Tyrosyl-DNA phosphodiesterase 1 (Homo sapiens), Q9NUW8 | recombinant TDP1, AlphaScreen DNA substrate cleavage | Potency, µM (top dose mostly 130 µM), most hits filed as inhibitors | 350,000 tested, 0.28% active; further: nearly all actives have a fitted effect of over 40% in size
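Here, a 5' biotin and 3' phosphotyrosine-FITC DNA oligonucleotide reports Tdp1 activity: intact substrate bridges AlphaScreen beads, while cleavage leaves a 3' phosphate and drops signal. All incubations at room temperature.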
VDR inhibitor: Inhibitors of the vitamin D receptor (VDR): qHTS; Vitamin D3 receptor (Homo sapiens), P11473; VDR-SRC2-3 peptide fluorescence polarization, 2 h; Potency, µM, hits mostly inhibitors; 400,000 tested, 0.93% active; AID 504847, 2011
Target sequence (P11473 whole entry, looked up): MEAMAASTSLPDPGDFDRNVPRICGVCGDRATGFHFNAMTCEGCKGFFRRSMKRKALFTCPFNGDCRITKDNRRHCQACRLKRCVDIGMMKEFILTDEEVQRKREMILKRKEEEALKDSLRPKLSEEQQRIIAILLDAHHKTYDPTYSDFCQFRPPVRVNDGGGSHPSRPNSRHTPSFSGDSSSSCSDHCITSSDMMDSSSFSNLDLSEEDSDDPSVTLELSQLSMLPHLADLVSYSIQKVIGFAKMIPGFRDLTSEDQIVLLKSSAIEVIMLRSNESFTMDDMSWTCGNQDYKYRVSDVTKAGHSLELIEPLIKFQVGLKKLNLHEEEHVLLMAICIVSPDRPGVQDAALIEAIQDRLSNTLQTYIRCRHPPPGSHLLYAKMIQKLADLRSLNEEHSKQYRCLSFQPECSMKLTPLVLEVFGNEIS
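Fluorescence polarization assay of small-molecule disruption of VDR binding to coregulator peptide SRC2-3. Compounds and controls pin-transferred, then read after 2 h incubation at ambient room temperature.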
DT40 TDP1 no CPT: qHTS for Inhibitors of human tyrosyl-DNA phosphodiesterase 1 (TDP1): qHTS in cells in absence of CPT | DT40 Tdp1-/- hTDP1 cells, no CPT, ATP luminescence, 48 h | 420,000 tested, 15% active | Potency, µM (doses to about 46.2 µM), hits mostly inhibitors; further: nearly all actives have a fitted effect of over 55% in size
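A cellular qHTS used chicken DT40 cells lacking endogenous Tdp1 but carrying stably transfected human TDP1. Compounds were applied without camptothecin, and cell growth kinetics were judged by ATP-dependent luminescence after ≥48 hr.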
Numbers stand for hits; [ ] = remark or other dose. The call rests on the fitted dose curve; in most records, active means well fitted curve in the direction sought with a large enough effect; inconclusive means small, poorly fitted or top-dose-only effect, or another doubt; inactive means no such curve, though single readings can be large; an effect the other way counts as inactive or inconclusive.

O=C(c1ccc(CSc2nc3ccncc3n2Cc2ccccc2F)cc1)N1CCCCCC1 was read as TDP1 cell CPT inconclusive, KAT2A inh inactive, TDP1 block inactive, VDR inhibitor inactive and DT40 TDP1 no CPT 26µM.
Screening CCOC(=O)c1cc(-c2ccccc2)nc2c(O)cccc12 returned TDP1 cell CPT inactive, PLK1 PBD inh inactive, VDR inhibitor inactive and DT40 TDP1 no CPT inactive.
Screening CN(CCOc1ccccc1)C(=S)Nc1ccc(OC(F)F)cc1 returned TDP1 cell CPT inactive, KAT2A inh inactive, PLK1 PBD inh inactive, TDP1 block inactive[0.0935 µM], VDR inhibitor inactive and DT40 TDP1 no CPT inactive.
O=[N+]([O-])c1ccccc1-c1ccc(C(=S)N2CCCCC2)o1 was read as TDP1 cell CPT inactive, KAT2A inh inactive, PLK1 PBD inh inactive, TDP1 block inactive, VDR inhibitor inconclusive and DT40 TDP1 no CPT inconclusive.
For O=C(/C=C/c1ccccc1)Nc1ccc(Cl)cn1 the results were TDP1 cell CPT 2.59µM, KAT2A inh inactive, PLK1 PBD inh inactive, TDP1 block inactive, VDR inhibitor inactive and DT40 TDP1 no CPT 3.26µM.
For COc1ccc(C(=O)N(Cc2ccc(C(C)C)cc2)C2CCS(=O)(=O)C2)cc1 (stereo not given) the results were TDP1 cell CPT inconclusive, KAT2A inh inactive, TDP1 block inactive, VDR inhibitor inactive and DT40 TDP1 no CPT 15µM.
`O=C(Nc1ccc(F)c(Cl)c1)N1CCC(CN2CCc3ccccc3C2)CC1` gave TDP1 cell CPT inconclusive, KAT2A inh inactive, TDP1 block inactive, VDR inhibitor inactive and DT40 TDP1 no CPT inconclusive.
Cc1sc2nc(COC(=O)c3ccc(N4CCCC(C)C4)c([N+](=O)[O-])c3)[nH]c(=O)c2c1C (stereo not given) was read as TDP1 cell CPT inconclusive, KAT2A inh inactive, PLK1 PBD inh inactive, TDP1 block inactive, VDR inhibitor inactive and DT40 TDP1 no CPT 16µM.
`Brc1csc(CN2CCc3nc(Nc4ccccc4)ncc3C2)c1` gave TDP1 cell CPT 20.6µM, KAT2A inh inactive, TDP1 block inactive, VDR inhibitor inactive and DT40 TDP1 no CPT 23.1µM.
Screening CC(C)C[C@H]1CN([C@@H](Cc2ccccc2)CN2CCC[C@@H]2CN2C(=O)C(=O)NC[C@@H]2Cc2ccc(O)cc2)C(=O)C(=O)N1CC1CCCCC1 returned TDP1 cell CPT inactive, PLK1 PBD inh inactive and DT40 TDP1 no CPT inconclusive.
For CCCCC1=CC2=CC(=O)C(C)(OC(=O)CC)C(=O)C2=CN1Cc1ccco1 (stereo not given) the results were TDP1 cell CPT inconclusive, KAT2A inh inactive, PLK1 PBD inh inactive, TDP1 block inactive[12.3 µM], VDR inhibitor inactive and DT40 TDP1 no CPT inactive.
Cc1ccc2nc(CCc3nc4ccc(C)cc4[nH]3)[nH]c2c1 was read as TDP1 cell CPT inactive, KAT2A inh inactive, PLK1 PBD inh inactive, VDR inhibitor inactive and DT40 TDP1 no CPT inconclusive.
CCc1nc2ccc(C(=O)Nc3cc(-c4ccccc4)ccc3OC)cn2c1N(C=O)CCC(C)C was read as TDP1 cell CPT 16.4µM, PLK1 PBD inh inactive and DT40 TDP1 no CPT 14.6µM.
`COC(=O)c1cn(NC(=O)c2ccc([N+](=O)[O-])cc2Cl)c(=O)c2ccccc12` gave TDP1 cell CPT inactive, KAT2A inh inactive, PLK1 PBD inh inactive, TDP1 block inactive, VDR inhibitor inactive and DT40 TDP1 no CPT inactive.
For CC(C)C[C@H]1CNC(=S)N1C[C@H]1CCCN1C[C@H](Cc1ccccc1)N1C[C@H](Cc2ccc(O)cc2)N(CC2CCCCC2)C1=S the results were TDP1 cell CPT 16.4µM, PLK1 PBD inh inactive and DT40 TDP1 no CPT 23.1µM.
For COc1ccc(CN2CCN(Cc3ccc(C)cc3)CC2)c(OC)c1 the results were TDP1 cell CPT inactive, KAT2A inh inactive, PLK1 PBD inh inactive, VDR inhibitor inactive and DT40 TDP1 no CPT inconclusive.
`Cc1ccc(N2CCN(S(=O)(=O)c3nnc(NC(=O)c4ccccc4)s3)CC2)cc1` gave TDP1 cell CPT inconclusive, KAT2A inh inactive, PLK1 PBD inh inactive, TDP1 block inactive, VDR inhibitor inactive and DT40 TDP1 no CPT inactive.
